The text below walks through data of publication PMC12215968.

In assay [1] the target is Eukaryotic translation initiation factor 3 subunit C (UniProt Q99613). Briefly: cross-linking mass spectrometry.
The target in assay [2] is Peptidyl-prolyl cis-trans isomerase A (UniProt P62937). The assay can be described thus: cross-linking mass spectrometry.
The target of assay [3] is Thymosin beta-4 (UniProt P62328). The assay can be described thus: cross-linking mass spectrometry.
The target of assay [4] is 26S proteasome non-ATPase regulatory subunit 2 (UniProt Q13200). The assay can be described thus: cross-link between two proteins; cross-linking mass spectrometry.
In assay [5] the target is Adenylyl cyclase-associated protein 1 (UniProt Q01518). The description is as above.
Assay [6] has as its target Elongation factor 1-alpha 2 (UniProt Q05639). The description is as above.
Assay [7] concerns the target Heat shock protein HSP 90-beta (UniProt P08238). The assay is described as above.
The target in assay [8] is Putative heat shock protein HSP 90-beta-3 (UniProt Q58FF7). The description is as above.
The target in assay [9] is Histone H1.2 (UniProt P16403). Described as above.
Assay [10] deals with Histone H2B type F-S (UniProt P57053). The description is as above.
For assay [11], the target named is T1, Junctophilin-2 (UniProt Q9BR39).
T1 sequence: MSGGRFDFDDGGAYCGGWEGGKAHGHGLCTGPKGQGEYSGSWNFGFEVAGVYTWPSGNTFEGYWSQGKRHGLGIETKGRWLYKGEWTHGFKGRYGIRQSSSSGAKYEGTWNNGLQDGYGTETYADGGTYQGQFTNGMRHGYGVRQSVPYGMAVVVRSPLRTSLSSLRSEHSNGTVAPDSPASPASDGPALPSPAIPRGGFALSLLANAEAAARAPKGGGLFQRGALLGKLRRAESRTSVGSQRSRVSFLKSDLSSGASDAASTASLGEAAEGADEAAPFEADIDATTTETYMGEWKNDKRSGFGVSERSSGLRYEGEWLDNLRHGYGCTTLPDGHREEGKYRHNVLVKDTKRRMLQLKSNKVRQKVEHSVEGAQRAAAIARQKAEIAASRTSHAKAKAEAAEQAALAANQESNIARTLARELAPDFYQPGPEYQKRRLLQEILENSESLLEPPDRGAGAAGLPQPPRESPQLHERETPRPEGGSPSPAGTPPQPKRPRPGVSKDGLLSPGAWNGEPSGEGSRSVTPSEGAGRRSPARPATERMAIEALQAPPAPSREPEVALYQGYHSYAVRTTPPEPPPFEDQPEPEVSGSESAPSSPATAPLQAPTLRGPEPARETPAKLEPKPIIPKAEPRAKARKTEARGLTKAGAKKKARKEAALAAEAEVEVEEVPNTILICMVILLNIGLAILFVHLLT
Described as above.

For assay [12], the target named is Large ribosomal subunit protein eL24 (UniProt P83731). Described as above.
In assay [13] the target is Ribosomal protein eL42-like (UniProt Q969Q0). The description is as above.
Assay [14] deals with Thymosin beta-10 (UniProt P63313). The description is as above.
The target of assay [15] is Ubiquitin-conjugating enzyme E2 L3 (UniProt P68036). The assay is described as above.
For assay [16], the target named is Ubiquitin-like FUBI-ribosomal protein eS30 fusion protein (UniProt P62861). The description is as above.
For assay [17], the target named is Ubiquitin-ribosomal protein eS31 fusion protein (UniProt P62979). Described as above.

On to “Small ribosomal subunit protein uS15, P62277”, for which the “listed as a hit” value in assay [1] is “yes”.
On to Actin, cytoplasmic 1, P60709, for which the “listed as a hit” value in [2] and in assay [3] was “yes” each time.
As for “26S proteasome regulatory subunit 8, P62195”, the “listed as a hit” value in assay [4] is on record as “yes”.
For Actin, alpha cardiac muscle 1, P68032, the “listed as a hit” value in [5] was “yes”.
Turning to “Large ribosomal subunit protein uL13, P40429”, the “listed as a hit” value in [6] is recorded as “yes”.
O60361: the “listed as a hit” value in assay [7] and in assay [8] was “yes” in each case.
“Non-histone chromosomal protein HMG-17, P05204”: the “listed as a hit” value in assay [9] is listed as “yes”.
Take Histone H2A type 1, P0C0S8: the “listed as a hit” value in assay [10] is “yes”.
On to Histone H2B type 1-C/E/F/G/I, P62807, for which, in assay [11], the “listed as a hit” value was “yes”.
On to “Large ribosomal subunit protein eL8, P62424”, for which, in assay [12], the “listed as a hit” value is given as “yes”.
Regarding “Large ribosomal subunit protein uL1, P62906”, the “listed as a hit” value in assay [13] is “yes”.
In the case of Actin, cytoplasmic 2, P63261, the “listed as a hit” value in [14] is given as “yes”.
For the substance “Ubiquitin-ribosomal protein eS31 fusion protein, P62979”, the “listed as a hit” value in assay [15] is given as “yes”.
For the substance Elongation factor 2, P13639, the “listed as a hit” value in [16] is “yes”.
Consider Histone H2A type 1-B/E, P04908, for which the “listed as a hit” value in assay [17] is on record as “yes”.
Same read-out and setting: the value for Histone H2A type 1-D, P20671 was “yes”.
